From PubChem BioAssay (NCI) come the findings set out here.

This is part of a sample that, as a whole, favours compounds with a hit. Of some 83,000 tested, about 20% had one in any assay.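 Testing used 96-well plates and a 48-hour single-concentration exposure. Example: -40 means 40% of the starting cells died.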 Unmarked numbers belong to inactive results. Calls of active or inactive are those of the source. How the source made its calls: active means growth percent below 10; inactive means the rest.

Among the test systems are DU-145 prostate; K-562 leukemia; MALME-3M melanoma; MDA-MB-231 breast; RXF 393 renal; SF-268 CNS; SF-295 CNS; SF-539 CNS; UACC-257 melanoma; M14 melanoma; HCT-15 colon; HT29 colon; SNB-75 CNS; SNB-19 CNS; U251 CNS; SK-MEL-5 melanoma; UACC-62 melanoma; LOX IMVI melanoma; SK-MEL-28 melanoma; PC-3 prostate.
Holding throughout (experiment): NCI-60 one-dose screen, 48 h (100 = growth as untreated, 0 = no growth, -100 = all killed)
What all share (settings): 10 µM unless noted

Consider `O=S1(=O)C=C(c2ccccc2)C(c2ccccc2)=C1`, for which the growth was 9.89% (active) in the test with DU-145 prostate; 4.11% (active) in the test with K-562 leukemia; -32.6% (active) with MALME-3M melanoma; 11% in the test on MDA-MB-231 breast; -86.8% (active) in the test with RXF 393 renal; 3.46% (active) in the test on SF-268 CNS. Also, the growth in the test with SF-295 CNS was 73.5%; with SF-539 CNS it was 9.24% (active); in the test on UACC-257 melanoma it was 2.35% (active); in the test on M14 melanoma, 12.1%; in the test with HCT-15 colon it was -6.66% (active); in the test with HT29 colon it was -34.3% (active). The growth with SNB-75 CNS is 50%; with SNB-19 CNS, 76.6%; in the test with U251 CNS, 14.8%; in the test on SK-MEL-5 melanoma, 27.4%; in the test with UACC-62 melanoma, 5.7% (active); in the test with LOX IMVI melanoma it was -69.4% (active). Also, the growth with SK-MEL-28 melanoma is 17.9%.

Take `Cc1ccc(-c2csc(N(C(=O)N3CCN(c4cc5c(cc4F)c(=O)c(C(=O)O)cn5C4CC4)CC3)c3ccccc3)n2)cc1`: the growth in the test with DU-145 prostate is 21.4%; in the test on K-562 leukemia, 13.5%; in the test on MALME-3M melanoma, 3.95% (active); with MDA-MB-231 breast, 24.2%; in the test on RXF 393 renal it was 4.05% (active); with SF-268 CNS, 20.4%. For the same compound, the growth in the test on SF-295 CNS was 2.22% (active); with SF-539 CNS, -0.211% (active); in the test on UACC-257 melanoma, 9.78% (active); with M14 melanoma, 21.1%; in the test with HCT-15 colon, 7.57% (active); in the test on HT29 colon, 3.8% (active). Further, the growth in the test on SNB-75 CNS was 18.6%; in the test with SNB-19 CNS, 15.7%; in the test on U251 CNS it was 12.6%; in the test on SK-MEL-5 melanoma, -57.2% (active); in the test with UACC-62 melanoma, 1.23% (active); in the test on LOX IMVI melanoma, 7.08% (active). For the same compound, in the test on SK-MEL-28 melanoma, the growth was 32.3%.

In the case of `CC1(C)N=C(N)N=C(N)N1c1cccc(CCc2ccccc2)c1`, the growth is 37.3% in the test with DU-145 prostate; 23.1% in the test on K-562 leukemia; 79.1% in the test with MALME-3M melanoma; 68.9% in the test with MDA-MB-231 breast; 78.5% in the test on RXF 393 renal; 32.4% in the test with SF-268 CNS. In addition, the growth is 41.9% with SF-295 CNS; 23% in the test with SF-539 CNS; 39.3% in the test with UACC-257 melanoma; 55.4% in the test on M14 melanoma; 85.8% in the test on HCT-15 colon; 14.3% in the test on HT29 colon. For the same compound, the growth with SNB-75 CNS is 63%; in the test with U251 CNS, 38.1%; in the test with PC-3 prostate it was 34.6%; in the test with SK-MEL-5 melanoma, 12%; with UACC-62 melanoma it was 24.7%; in the test with LOX IMVI melanoma, 24%. Further, the growth with SK-MEL-28 melanoma was 46.3%.

On to `Cc1ccc2nc(-c3ccc(C(=O)NNC(=S)Nc4ccccc4)cc3)[nH]c2c1`, for which the growth in the test on DU-145 prostate is 102%; with K-562 leukemia, 62.5%; with MALME-3M melanoma, 94.5%; with MDA-MB-231 breast, 99.6%; in the test on RXF 393 renal, 91.1%; in the test on SF-268 CNS, 99.7%. In addition, the growth with SF-295 CNS was 90%; with SF-539 CNS it was 99.4%; in the test with UACC-257 melanoma, 102%; with M14 melanoma, 88.6%; with HCT-15 colon, 87.1%; in the test on HT29 colon it was 92.5%. Moreover, the growth was 99.9% in the test with SNB-75 CNS; 97.8% in the test on SNB-19 CNS; 103% with U251 CNS; 94.2% in the test with SK-MEL-5 melanoma; 98.9% with UACC-62 melanoma; 87.1% with LOX IMVI melanoma. In addition, the growth with SK-MEL-28 melanoma was 95.3%.

On to `CCN1C(=O)N(CC)C2C1NC(=S)N2/N=C/c1ccc(OC)cc1` (stereo unspecified), for which the growth in the test with DU-145 prostate is 78.5%; in the test with K-562 leukemia it was 20.1%; in the test on MALME-3M melanoma, 54.4%; in the test with MDA-MB-231 breast, 69.5%; in the test on RXF 393 renal, 59.8%; in the test with SF-268 CNS, 71.8%. Further, the growth is 42.1% with SF-295 CNS; 55.2% with SF-539 CNS; 61% in the test on UACC-257 melanoma; 29.9% with M14 melanoma; 33.2% with HCT-15 colon; 8.46% (active) in the test on HT29 colon. The growth was 15.1% with SNB-75 CNS; 40.3% in the test with U251 CNS; 55.9% in the test with PC-3 prostate; 43.3% with SK-MEL-5 melanoma; 38.5% in the test on UACC-62 melanoma; 49.2% in the test on LOX IMVI melanoma. Also, in the test with SK-MEL-28 melanoma, the growth is 71%.

As to `CNC(=O)c1cc(Oc2cccc3nc(NC(=O)Nc4cc(C(F)(F)F)ccc4Cl)ccc23)ccn1`, the growth was 78.6% in the test on DU-145 prostate; 80.9% with K-562 leukemia; 69.2% in the test on MALME-3M melanoma; 49.1% in the test on MDA-MB-231 breast; 73.7% with RXF 393 renal; 74.9% in the test with SF-268 CNS. The growth with SF-295 CNS was 106%; in the test with SF-539 CNS, 32.6%; in the test with UACC-257 melanoma, 98.3%; in the test on M14 melanoma, 95.1%; with HCT-15 colon, 90%; in the test on HT29 colon, 89.8%. The growth in the test on SNB-75 CNS was 68.9%; in the test on U251 CNS, 70.4%; in the test with PC-3 prostate, 96.5%; in the test with SK-MEL-5 melanoma it was 80.2%; in the test with UACC-62 melanoma it was 96.3%; in the test with SK-MEL-28 melanoma, 92.4%.

For the compound `CCN1CCN(C(=O)[C@]23CC[C@@H](C)[C@H](C)[C@@H]2C2=CC[C@@H]4[C@@]5(C)C/C(=C/c6cccnc6)C(=O)C(C)(C)[C@@H]5CC[C@@]4(C)[C@]2(C)CC3)CC1`, the growth with DU-145 prostate is 48%; in the test on K-562 leukemia, 6.46% (active); in the test on MALME-3M melanoma, 12%; in the test on MDA-MB-231 breast, 34.7%; with RXF 393 renal, 3.08% (active); in the test on SF-268 CNS, 51%. The growth was 37.3% in the test with SF-295 CNS; 8.77% (active) with SF-539 CNS; 26% in the test with UACC-257 melanoma; 40.9% in the test on M14 melanoma; 15.2% in the test with HCT-15 colon; 12.1% in the test with HT29 colon. For the same compound, the growth in the test with SNB-75 CNS was 27.6%; in the test on SNB-19 CNS, 45.9%; in the test with U251 CNS it was 27.9%; in the test on SK-MEL-5 melanoma, -23.4% (active); in the test on UACC-62 melanoma, 33.8%; with LOX IMVI melanoma it was 14.9%. The growth in the test with SK-MEL-28 melanoma was 37.4%.

Consider `O=S(=O)(NCCNc1nccc(-c2c(-c3cccc(O)c3)nc3occn23)n1)c1ccc(Br)cc1`, for which the growth is 44.8% in the test on DU-145 prostate; 17.2% with K-562 leukemia; 15% in the test with MALME-3M melanoma; 34.7% in the test on MDA-MB-231 breast; 28.8% in the test with RXF 393 renal; 40.8% in the test on SF-268 CNS. The growth is 78.3% with SF-295 CNS; 48.7% with SF-539 CNS; 20.8% in the test on UACC-257 melanoma; 17.8% in the test on M14 melanoma; 67.3% in the test with HCT-15 colon; 19.1% with HT29 colon. The growth is 56.5% in the test with SNB-75 CNS; 41% in the test with U251 CNS; 29.9% in the test with PC-3 prostate; 4.04% (active) with SK-MEL-5 melanoma; 5.9% (active) with UACC-62 melanoma; 25.2% with LOX IMVI melanoma. Further, in the test on SK-MEL-28 melanoma, the growth was 26.1%.
